# In the supplement of paper PMC8728848:
# Shown is part of a subset that was picked to be rich in the strongest signals.
# Tests used:
# Experiment in all cases: glycan array binding signal (z-score within array); higher = stronger binding
# Conditions in all cases: glycan notation: IUPAC condensed, linker removed
# [1] = target: Fuc(a1-2)Gal(b1-4)Glc
# Summary of the method: (§1)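 Glycan array binding is given as a within-array Z-score, which can be read as non-binding when negative. The arrays, 3228 of them, came from the Consortium for Functional Glycomics database and were retained only where the protein sequence was available. Z-scores were averaged across arrays of the same protein sequence at different concentrations or buffers and across linkers.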
# [2] = target: Fuc(a1-2)Gal(b1-4)GlcNAc6S
# Summary of the method: as §1
# [3] = target: Fuc(a1-2)Gal6S(b1-4)GlcNAc
# Summary of the method: as §1
# [4] = target: Fuc(a1-2)[GalNAc(a1-3)]Gal(b1-4)GlcNAc(b1-2)Man(a1-3)[Fuc(a1-2)[GalNAc(a1-3)]Gal(b1-4)GlcNAc(b1-2)Man(a1-6)]Man(b1-4)GlcNAc(b1-4)GlcNAc
# Summary of the method: as §1
# [5] = target: Fuc(a1-3)[Gal(b1-4)]GlcNAc(b1-2)Man(a1-3)[Fuc(a1-3)[Gal(b1-4)]GlcNAc(b1-2)Man(a1-6)]Man(b1-4)GlcNAc(b1-4)GlcNAc
# Summary of the method: as §1
# [6] = target: Fuc(a1-3)[Gal(b1-4)]GlcNAc(b1-4)Gal(b1-4)[Fuc(a1-3)]GlcNAc
# Summary of the method: as §1
# [7] = target: Gal(a1-3)Gal(b1-3)[Fuc(a1-4)]GlcNAc(b1-2)Man(a1-3)[Gal(a1-3)Gal(b1-3)[Fuc(a1-4)]GlcNAc(b1-2)Man(a1-6)]Man(b1-4)GlcNAc(b1-4)GlcNAc
# Summary of the method: as §1
# [8] = target: Gal(a1-4)Gal(b1-4)GlcNAc(b1-2)Man(a1-3)[Gal(a1-4)Gal(b1-4)GlcNAc(b1-2)Man(a1-6)]Man(b1-4)GlcNAc(b1-4)GlcNAc
# Summary of the method: as §1
# [9] = target: Gal(b1-2)Gal
# Summary of the method: as §1
# [10] = target: Gal(b1-3)[Fuc(a1-4)]GlcNAc(b1-2)Man(a1-3)[Gal(b1-3)[Fuc(a1-4)]GlcNAc(b1-2)Man(a1-6)]Man(b1-4)GlcNAc(b1-4)GlcNAc
# Summary of the method: as §1
# [11] = target: Gal(b1-3)[Neu5Ac(a2-6)]GalNAc
# Summary of the method: as §1
# [12] = target: Gal(b1-4)GlcNAc(b1-2)Man(a1-3)[Gal(b1-4)GlcNAc(b1-2)Man(a1-6)]Man(b1-4)GlcNAc(b1-4)[Fuc(a1-6)]GlcNAc
# Summary of the method: as §1
# [13] = target: Gal(b1-4)GlcNAc(b1-3)Gal(b1-3)GlcNAc
# Summary of the method: as §1
# [14] = target: Gal(b1-4)GlcNAc(b1-3)Gal(b1-4)Glc
# Summary of the method: as §1
# [15] = target: Gal(b1-4)GlcNAc(b1-6)Gal(b1-4)GlcNAc
# Summary of the method: as §1
# [16] = target: Gal3S(b1-4)Glc
# Summary of the method: as §1
# [17] = target: Gal3S(b1-4)[Fuc(a1-3)]Glc6S
# Summary of the method: as §1
# [18] = target: GalNAc(b1-4)GlcNAc(b1-2)Man(a1-3)[GalNAc(b1-4)GlcNAc(b1-2)Man(a1-6)]Man(b1-4)GlcNAc(b1-4)GlcNAc
# Summary of the method: as §1
# [19] = target: GlcNAc(a1-4)Gal(b1-4)GlcNAc
# Summary of the method: as §1
# [20] = target: Kdn(a2-3)Gal(b1-4)[Fuc(a1-3)]GlcNAc
# Summary of the method: as §1
# [21] = target: Man(a1-2)Man(a1-6)[Man(a1-3)]Man(a1-6)[Man(a1-2)Man(a1-2)Man(a1-3)]Man
# Summary of the method: as §1
# [22] = target: Neu5Ac(a2-3)Gal(b1-3)GlcNAc(b1-3)Gal(b1-4)GlcNAc
# Summary of the method: as §1
# [23] = target: Neu5Ac(a2-3)Gal(b1-3)[Fuc(a1-4)]GlcNAc(b1-3)Gal(b1-4)[Fuc(a1-3)]GlcNAc
# Summary of the method: as §1
# [24] = target: Neu5Ac(a2-3)Gal(b1-4)GlcNAc(b1-3)Gal(b1-4)[Fuc(a1-3)]GlcNAc
# Summary of the method: as §1
# [25] = target: Neu5Ac(a2-3)Gal(b1-4)[Fuc(a1-3)]GlcNAc(b1-3)Gal(b1-4)GlcNAc
# Summary of the method: as §1
# [26] = target: Neu5Ac(a2-3)Gal(b1-4)[Fuc(a1-3)]GlcNAc(b1-3)GalNAc
# Summary of the method: as §1
# [27] = target: Neu5Ac(a2-3)Gal(b1-4)[Fuc(a1-3)]GlcNAc(b1-6)[Neu5Ac(a2-3)Gal(b1-3)]GalNAc
# Summary of the method: as §1
# [28] = target: Neu5Ac(a2-3)GalNAc(b1-4)GlcNAc
# Summary of the method: as §1
# [29] = target: Neu5Ac(a2-3)[GalNAc(b1-4)]Gal(b1-4)GlcNAc(b1-3)GalNAc
# Summary of the method: as §1
# [30] = target: Neu5Ac(a2-3)[Neu5Ac(a2-6)]GalNAc
# Summary of the method: as §1
# [31] = target: Neu5Ac(a2-6)Gal(b1-4)GlcNAc(b1-2)Man(a1-6)Man(b1-4)GlcNAc(b1-4)GlcNAc
# Summary of the method: as §1
# [32] = target: Neu5Ac9Ac(a2-3)Gal(b1-3)GlcNAc
# Summary of the method: as §1
# [33] = target: Neu5Gc(a2-3)Gal(b1-3)[Fuc(a1-4)]GlcNAc
# Summary of the method: as §1
# [34] = target: Neu5Gc(a2-6)Gal(b1-4)GlcNAc
# Summary of the method: as §1
binder,measurement,setting,value
"PEB1 (Campylobacter jejuni), Q0P9X8 (protein) MVFRKSLLKLAVFALGACVAFSNANAAEGKLESIKSKGQLIVGVKNDVPHYALLDQATGEIKGFEVDVAKLLAKSILGDDKKIKLVAVNAKTRGPLLDNGSVDAVIATFTITPERKRIYNFSEPYYQDAIGLLVLKEKKYKSLADMKGANIGVAQAATTKKAIGEAAKKIGIDVKFSEFPDYPSIKAALDAKRVDAFSVDKSILLGYVDDKSEILPDSFEPQSYGIVTKKDDPAFAKYVDDFVKEHKNEIDALAKKWGL",glycan array binding signal (z-score),[1],-0.354
same,glycan array binding signal (z-score),[2],-0.084
same,glycan array binding signal (z-score),[3],0.768
same,glycan array binding signal (z-score),[4],1.37
same,glycan array binding signal (z-score),[5],-0.842
same,glycan array binding signal (z-score),[6],0.229
same,glycan array binding signal (z-score),[7],3.87
same,glycan array binding signal (z-score),[8],3.37
same,glycan array binding signal (z-score),[9],0.469
same,glycan array binding signal (z-score),[10],4.54
same,glycan array binding signal (z-score),[11],-0.718
same,glycan array binding signal (z-score),[12],0.818
same,glycan array binding signal (z-score),[13],0.014
same,glycan array binding signal (z-score),[14],-0.613
same,glycan array binding signal (z-score),[15],-1.39
same,glycan array binding signal (z-score),[16],-1.26
same,glycan array binding signal (z-score),[17],0.849
same,glycan array binding signal (z-score),[18],4.17
same,glycan array binding signal (z-score),[19],0.303
same,glycan array binding signal (z-score),[20],-0.113
same,glycan array binding signal (z-score),[21],-0.547
same,glycan array binding signal (z-score),[22],-0.813
same,glycan array binding signal (z-score),[23],0.311
same,glycan array binding signal (z-score),[24],-0.941
same,glycan array binding signal (z-score),[25],3.14
same,glycan array binding signal (z-score),[26],8.24
same,glycan array binding signal (z-score),[27],3.1
same,glycan array binding signal (z-score),[28],-0.108
same,glycan array binding signal (z-score),[29],-0.77
same,glycan array binding signal (z-score),[30],-0.361
same,glycan array binding signal (z-score),[31],1.09
same,glycan array binding signal (z-score),[32],-0.504
same,glycan array binding signal (z-score),[33],-0.646
same,glycan array binding signal (z-score),[34],0.988
